The results in this text go back to PubChem BioAssay.

Test [1] can be described thus: antimalarial activity against Dd2 strain (AID 2302;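 active = growth inhibition above 50% at the single 2 µM test dose, taken to imply half-maximal potency below 2 µM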;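 also: 0% = DMSO untreated growth and 100% = chloroquine plus artemisinin killed control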). As to conditions: P. falciparum Dd2 in RBCs, LDH growth readout, 72 h; at 2 µM; hits give high values.
Test [2] can be described thus: human hepatoma cell viability loss – ATP luminescence, cytotoxicity control for P. falciparum antimalarial project, primary screen (AID 2303;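 active = inhibition above 50%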;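 also: 0% = DMSO wells and 100% = digitonin-killed cells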). As to conditions: HepG2 viability, 24-48 h, at 10 µM, hits give high values.
For test [3], the target named is L-lactate dehydrogenase (Plasmodium falciparum (isolate CDC / Honduras)) (UniProt Q27743). Description: PfLDH activity inhibition – cell lysate, 3D7 strain, counter-screen for P. falciparum growth inhibition project (AID 2304).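 Also: 0% = vehicle and 100% = reference inhibitor.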 As to conditions: P. falciparum 3D7 crude extract, LDH APAD/NBT absorbance; at 2 µM; hits give high values. In general terms: A counterscreen serves to expose hits that act by an unwanted route or on another target.

Test [4] is described as follows: inhibition of 3D7 malaria parasite growth – strain 3D7 (AID 2306).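 Also: 0% = DMSO wells and 100% = chloroquine plus artemisinin control wells.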 As to conditions: P. falciparum 3D7 erythrocytic growth, LDH absorbance, 72 h; at 2 µM; hits give high values.
For test [5], the target named is Calcium-dependent protein kinase 1 (Plasmodium falciparum (isolate 3D7)) (UniProt P62344). The experiment in a line: PfCDPK1 kinase inhibitors, biochemical, TCAMS library (AID 1159585; cut-off not given, nearly all actives have IC50 up to about 0.98 µM;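 also: inhibitors leave more ATP so luminescence rises with inhibition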). As to conditions: recombinant PfCDPK1, Kinase-Glo ATP depletion luminescence. A general note: Kinase-Glo measures the ATP left after a reaction by luminescence.
Test [6] concerns the target Plasmodium falciparum protein kinase 6 (PK6, PF3D7_1337100) (UniProt Q8IDW1). Description: PfPK6 kinase inhibitors, biochemical, TCAMS library (AID 1159586). As to conditions: recombinant PfPK6, Kinase-Glo ATP depletion luminescence.
Test [7] has as its target Protein kinase 7 (PK7), Plasmodium falciparum 3D7 (PF3D7_0213400) (UniProt Q7YTF7). The experiment in a line: inhibition of Plasmodium PK7 catalytic activity – biochemical, TCAMS antimalarial set, Kinase-Glo luminescence (AID 1159587). As to conditions: recombinant PfPK7, Kinase-Glo ATP depletion luminescence.
Test [8] has as its target Calcium-dependent protein kinase 4 (Plasmodium falciparum (isolate 3D7)) (UniProt Q8IBS5). The experiment in a line: PfCDPK4 kinase inhibitors, biochemical, TCAMS library (AID 1159588; cut-off not given, nearly all actives have IC50 up to about 0.91 µM). The following applies: recombinant PfCDPK4, Kinase-Glo ATP depletion luminescence.

The structures appear in SMILES notation. Unmarked numbers belong to inactive results. For part of these data: Results with a measured potency or affinity are listed apart. Active and inactive are the calls of the source. Unless noted, no rule for the calls is given here.

Calcium-dependent protein kinase 1 (Plasmodium falciparum (isolate 3D7)), sequence (P62344 whole entry, looked up): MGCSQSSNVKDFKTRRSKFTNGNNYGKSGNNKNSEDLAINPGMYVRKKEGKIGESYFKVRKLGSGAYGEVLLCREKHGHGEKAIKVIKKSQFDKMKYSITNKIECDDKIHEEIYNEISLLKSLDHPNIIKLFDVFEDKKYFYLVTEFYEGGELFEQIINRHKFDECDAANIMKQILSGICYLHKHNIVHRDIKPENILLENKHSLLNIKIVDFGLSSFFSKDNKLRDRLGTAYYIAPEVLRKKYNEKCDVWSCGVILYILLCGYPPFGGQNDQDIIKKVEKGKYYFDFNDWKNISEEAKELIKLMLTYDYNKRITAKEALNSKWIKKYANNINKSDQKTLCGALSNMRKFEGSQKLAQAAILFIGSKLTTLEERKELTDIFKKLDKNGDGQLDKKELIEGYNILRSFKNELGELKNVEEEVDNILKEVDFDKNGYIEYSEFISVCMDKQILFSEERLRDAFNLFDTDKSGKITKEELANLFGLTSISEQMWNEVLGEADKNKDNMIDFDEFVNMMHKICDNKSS
Protein kinase 7 (PK7), Plasmodium falciparum 3D7 (PF3D7_0213400), sequence (Q7YTF7 1-343): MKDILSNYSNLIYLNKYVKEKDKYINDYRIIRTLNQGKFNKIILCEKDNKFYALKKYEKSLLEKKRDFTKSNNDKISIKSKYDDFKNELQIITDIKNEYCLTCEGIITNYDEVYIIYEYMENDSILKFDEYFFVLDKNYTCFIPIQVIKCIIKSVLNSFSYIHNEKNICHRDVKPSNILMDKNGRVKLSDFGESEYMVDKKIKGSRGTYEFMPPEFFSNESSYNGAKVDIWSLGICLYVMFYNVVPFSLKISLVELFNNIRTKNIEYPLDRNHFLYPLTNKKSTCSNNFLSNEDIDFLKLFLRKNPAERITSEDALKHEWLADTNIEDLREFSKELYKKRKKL
Plasmodium falciparum protein kinase 6 (PK6, PF3D7_1337100), sequence (Q8IDW1 1-305): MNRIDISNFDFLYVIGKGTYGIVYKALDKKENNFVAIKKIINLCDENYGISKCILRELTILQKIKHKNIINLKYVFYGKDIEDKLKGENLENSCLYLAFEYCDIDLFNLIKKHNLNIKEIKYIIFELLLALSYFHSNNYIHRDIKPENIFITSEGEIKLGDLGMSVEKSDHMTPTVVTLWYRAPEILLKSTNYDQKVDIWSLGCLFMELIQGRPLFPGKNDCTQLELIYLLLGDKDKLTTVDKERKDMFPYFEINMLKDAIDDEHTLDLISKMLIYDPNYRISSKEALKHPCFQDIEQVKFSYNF
L-lactate dehydrogenase (Plasmodium falciparum (isolate CDC / Honduras)), sequence (Q27743 whole entry, looked up): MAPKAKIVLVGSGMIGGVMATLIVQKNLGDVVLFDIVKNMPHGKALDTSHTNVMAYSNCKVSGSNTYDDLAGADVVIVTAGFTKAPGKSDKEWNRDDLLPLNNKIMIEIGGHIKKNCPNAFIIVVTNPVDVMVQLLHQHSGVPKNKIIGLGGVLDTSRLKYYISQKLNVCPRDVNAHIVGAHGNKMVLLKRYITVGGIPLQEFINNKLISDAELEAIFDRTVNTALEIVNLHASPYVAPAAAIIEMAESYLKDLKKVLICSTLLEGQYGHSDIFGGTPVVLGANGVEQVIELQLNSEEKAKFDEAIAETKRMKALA
Calcium-dependent protein kinase 4 (Plasmodium falciparum (isolate 3D7)), sequence (Q8IBS5 whole entry, looked up): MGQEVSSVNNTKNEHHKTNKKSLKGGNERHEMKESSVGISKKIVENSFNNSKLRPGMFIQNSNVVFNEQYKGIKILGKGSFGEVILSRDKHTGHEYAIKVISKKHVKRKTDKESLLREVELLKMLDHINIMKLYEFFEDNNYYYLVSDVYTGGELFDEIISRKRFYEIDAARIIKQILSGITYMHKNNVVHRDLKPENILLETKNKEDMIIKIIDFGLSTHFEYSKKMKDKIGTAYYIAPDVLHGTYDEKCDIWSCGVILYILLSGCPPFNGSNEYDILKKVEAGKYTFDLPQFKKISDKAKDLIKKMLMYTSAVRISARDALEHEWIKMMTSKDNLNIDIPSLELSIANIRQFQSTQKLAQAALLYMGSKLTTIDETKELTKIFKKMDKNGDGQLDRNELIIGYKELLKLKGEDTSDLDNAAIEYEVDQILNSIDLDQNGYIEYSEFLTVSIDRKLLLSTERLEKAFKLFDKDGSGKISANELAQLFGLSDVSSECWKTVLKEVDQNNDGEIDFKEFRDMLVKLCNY

Broadly, the inhibition is the relative decrease from the control value, in per cent. Take `Cc1cccc2[nH]c(-c3cccc(-c4ccc(NC(=O)C5CCCO5)cc4)c3)nc12` (stereo not drawn): the growth inhibition was 13% in test [1] and 91% (active) in test [4]. Moreover, the inhibition was 10% in test [2] and -4% in test [3]. Further, the result in test [5], in test [6], in test [7] and in test [8] was inactive.
Turning to `Nc1nc(N)c2c(Cl)c(N(Cc3ccccc3)Cc3ccccc3)ccc2n1`, the figures for the growth inhibition in test [1] and in test [4] were 2% and 96% (active), respectively. Besides, the results for the inhibition in test [2] and in test [3] were 66% (active) and 2%, respectively. Besides, the result in test [5], in test [6], in test [7] and in test [8] was inactive.
Consider `Cc1noc(C)c1-c1ccc2c(Nc3nccc4ccccc34)c(C(N)=O)cnc2c1`, for which the growth inhibition was 99% (active) in test [1] and 100% (active) in test [4]. Also, the inhibition in test [2] was 100% (active); in test [3], 1%. The outcome in test [5], in test [6], in test [7] and in test [8] was inactive.
For the molecule `CCOc1ccc2nc(C)cc(NN=Cc3cccnc3)c2c1`, the growth inhibition in test [1] is 100% (active); in test [4] it was 102% (active). Besides, the inhibition was 18% in test [2] and 1% in test [3]. The result in test [5], in test [6], in test [7] and in test [8] was inactive.
Regarding `COc1cc2c(cc1CCNCCCCNCCc1cc3c(cc1OC)CCCC3)CCCC2`, the results for the growth inhibition in test [1] and in test [4] were 36% and 101% (active), respectively. For the same molecule, the inhibition was 100% (active) in test [2] and 0% in test [3]. Moreover, the outcome in test [5], in test [6], in test [7] and in test [8] was inactive.
Take `Cc1[nH]c(C)c(-c2ccc(-c3ccc(OC(F)(F)F)cc3)cc2)c(=O)c1Cl`: the figures for the growth inhibition in test [1] and in test [4] were 97% (active) and 98% (active), respectively. Besides, the inhibition is 24% in test [2] and 1% in test [3]. Also, the outcome in test [5], in test [6], in test [7] and in test [8] was inactive.
In the case of `N#Cc1ccc(CNCCCCCCCNCc2ccc(-c3ccccc3)cc2)cc1`, the growth inhibition in test [1] was 10%; in test [4] it was 87% (active). The inhibition was 19% in test [2] and 3% in test [3]. The result in test [5], in test [6], in test [7] and in test [8] was inactive.
For `Cc1cc(NN=Cc2ccc(Cl)cc2)c2cc(F)ccc2n1`, the growth inhibition in test [1] was 98% (active); in test [4] it was 101% (active). The inhibition was 6% in test [2] and 2% in test [3]. The outcome in test [5], in test [6], in test [7] and in test [8] was inactive.
For `N#Cc1cccc(COC(=O)C2=C(COc3ccccc3Cl)NC(=O)NC2c2c[nH]c3cnccc23)c1` (stereo not drawn), the growth inhibition was -3% in test [1] and 99% (active) in test [4]. Further, the results for the inhibition in test [2] and in test [3] were 0% and -1%, respectively. Moreover, the outcome in test [5], in test [6], in test [7] and in test [8] was inactive.
For the molecule `Cn1ccc2c3c(N)nc(N)nc3ccc21`, the growth inhibition in test [1] was 17%; in test [4], 91% (active). In addition, the inhibition in test [2] is 59% (active); in test [3] it was 6%. The result in test [5], in test [6], in test [7] and in test [8] was inactive.
As for `Cc1ncccc1C(=O)Nc1cccc(-c2cccc(-c3nc4c(C)cccc4[nH]3)c2)c1`, the growth inhibition in test [1] was 69% (active); in test [4], 93% (active). The values for the inhibition in test [2] and in test [3] were 6% and 4%, respectively. Moreover, the result in test [5], in test [6], in test [7] and in test [8] was inactive.
For `COc1cc(NCCCCCNc2cc(Cl)nc3ccccc23)nc2ccccc12`, the results for the growth inhibition in test [1] and in test [4] were 54% (active) and 103% (active), respectively. Moreover, the inhibition in test [2] was 17%; in test [3], -3%. The result in test [5], in test [6], in test [7] and in test [8] was inactive.
For the molecule `c1ccc(CSC2=NNC(c3ccccn3)S2)cc1` (stereo not drawn), the values for the growth inhibition in test [1] and in test [4] were 65% (active) and 80% (active), respectively. Moreover, the inhibition in test [2] is 6%; in test [3], 0%. In addition, the outcome in test [5], in test [6], in test [7] and in test [8] was inactive.
As to `Cc1cc(-c2ccc(Cl)cc2)c2c(N)c(C(=O)Nc3ccc(F)cc3)sc2n1`, the values for the growth inhibition in test [1] and in test [4] were 87% (active) and 97% (active), respectively. For the same molecule, the values for the inhibition in test [2] and in test [3] were 12% and 0%, respectively. Besides, the outcome in test [5], in test [6], in test [7] and in test [8] was inactive.
`COc1ccc(NC(=O)/C=C/c2ccccc2Cl)cc1OCCN1CCC(N(C)C)CC1`: the growth inhibition in test [1] was 19%; in test [4], 89% (active). The inhibition in test [2] was 18%; in test [3] it was -2%. Moreover, the outcome in test [5], in test [6], in test [7] and in test [8] was inactive.
With `COc1ccc(C2CC(c3cccs3)=NN2C(=O)COc2cccc3c2CCCC3O)cc1OC` (stereo not drawn), the results for the growth inhibition in test [1] and in test [4] were 62% (active) and 93% (active), respectively. Besides, the values for the inhibition in test [2] and in test [3] were 5% and 3%, respectively. Also, the outcome in test [5], in test [6], in test [7] and in test [8] was inactive.
In the case of `CC(C)NCc1cccc(-c2cccc(-c3nc4ccccc4[nH]3)c2)c1`, the growth inhibition in test [1] is 22%; in test [4] it was 100% (active). The figures for the inhibition in test [2] and in test [3] were 11% and -2%, respectively. The outcome in test [5], in test [6], in test [7] and in test [8] was inactive.
Take `CN1CCN(c2ccnc3ccc(NC(=O)Nc4cccc5c(Br)cccc45)cc23)CC1`: the growth inhibition was 96% (active) in test [1] and 100% (active) in test [4]. Besides, the inhibition in test [2] is 7%; in test [3], 6%. For the same molecule, the outcome in test [5], in test [6], in test [7] and in test [8] was inactive.
`COCC(=O)Nc1nc2ccccc2[nH]1`: the growth inhibition in test [1] is 1%; in test [4], 98% (active). In addition, the inhibition in test [2] was -14%; in test [3], -5%. For the same molecule, the outcome in test [5], in test [6], in test [7] and in test [8] was inactive.
In the case of `CC(C)CCn1c(Sc2ccc(C#N)c([N+](=O)[O-])c2)nnc1-c1ccc(Cl)cc1`, the growth inhibition in test [1] is 39%; in test [4], 90% (active). Further, the inhibition is 25% in test [2] and -1% in test [3]. Moreover, the outcome in test [5], in test [6], in test [7] and in test [8] was inactive.
In the case of `CCn1c(SCc2ccccc2)nc2c1c(=O)[nH]c(=O)n2C`, the growth inhibition in test [1] is 30%; in test [4], 96% (active). For the same molecule, the inhibition is 1% in test [2] and -1% in test [3]. The outcome in test [5], in test [6], in test [7] and in test [8] was inactive.
